Results filed as inconclusive are left out. Calls of active or inactive are those of the source. Calls follow the shape of the dose curve; as a rule, active = well fitted curve in the direction sought with a large enough effect; inconclusive = small, poorly fitted or top-dose-only effect, or another doubt; inactive = no such curve, though single readings can be large; an effect the other way counts as inactive or inconclusive.
Legend:
CRL-7250 = normal cell line; experiment: Cytotoxic Profiling of Annotated Libraries Using Quantitative High-Throughput Screening (AID 1296008); details: Five cell lines viability, CellTiter-Glo ATP luminescence, 48-72 h; max response: stronger effect = lower value; also: nearly all actives have a fitted effect of over 60% in size; as to max response: % is scaled to controls: 0 for no effect and ±100 for the full control effect
Outline: (§1)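 Compounds were pin-transferred onto cells and incubated 48 or 72 hr at 37 degree Celsius, 95% humidity. CellTiter-Glo was added, plates sat 10 min at room temperature, then ATP-coupled luminescence was imaged as the viability read-out.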

HEK293 = experiment: as above; details: Five cell lines viability, CellTiter-Glo ATP luminescence, 48-72 h; max response: stronger effect = lower value
Outline: as §1

HaCat [1] = experiment: as above; details: Five cell lines viability, CellTiter-Glo ATP luminescence, 48-72 h; max response: stronger effect = lower value
Outline: as §1

KB-3-1 = experiment: as above; details: Five cell lines viability, CellTiter-Glo ATP luminescence, 48-72 h; max response: stronger effect = lower value
Outline: as §1

NIH3T3 = experiment: as above; details: Five cell lines viability, CellTiter-Glo ATP luminescence, 48-72 h; max response: stronger effect = lower value
Outline: as §1

HACAT [2] = experiment: qHTS assay to identify novel small-molecules to repurpose for Merkel cell carcinoma treatment (AID 1296009); details: MCC and control cell lines, CellTiter-Glo viability, 72 h; at 44.8 µM (top of the series) unless noted; also: nearly all actives have a fitted effect of over 60% in size
Outline: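 qHTS format: cells treated with library compounds in DMSO across 8 (NPC) or 11 (MIPE) concentrations. Readout after 72 hr at 37 degree celsius was CellTiter-Glo luminescence.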

C33A = experiment: Primary qHTS to identify gynecologic anti-cancer compounds using libraries of approved drugs and bioactive compounds (AID 1345084); details: Gynecologic cancer cell panel viability, ATPlite luminescence, 48 h; series mostly up to 57.5 µM; also: % is scaled to controls: 0 for no effect and ±100 for the full control effect; nearly all actives have a fitted effect of over 55% in size
Outline: (§2)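 Cell viability after 48 h drug treatment, ATPlite luminescence readout; five doses.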

CAOV3 = experiment: as above; details: Gynecologic cancer cell panel viability, ATPlite luminescence, 48 h; series mostly up to 57.5 µM
Outline: as §2

CASKI = experiment: as above; details: Gynecologic cancer cell panel viability, ATPlite luminescence, 48 h; series mostly up to 57.5 µM
Outline: as §2

Es-2 = experiment: as above; details: Gynecologic cancer cell panel viability, ATPlite luminescence, 48 h; series mostly up to 57.5 µM
Outline: as §2

HeLa = experiment: as above; details: Gynecologic cancer cell panel viability, ATPlite luminescence, 48 h; series mostly up to 57.5 µM
Outline: as §2

Hek293T = experiment: as above; details: Gynecologic cancer cell panel viability, ATPlite luminescence, 48 h, control line for the selectivity index; series mostly up to 57.5 µM
Outline: as §2

JEG-3 = experiment: as above; details: Gynecologic cancer cell panel viability, ATPlite luminescence, 48 h; series mostly up to 57.5 µM
Outline: as §2

OV90 = experiment: as above; details: Gynecologic cancer cell panel viability, ATPlite luminescence, 48 h; series mostly up to 57.5 µM
Outline: as §2

PA-1 = experiment: as above; details: Gynecologic cancer cell panel viability, ATPlite luminescence, 48 h; series mostly up to 57.5 µM
Outline: as §2

CC1(C)C(=O)N2c3ccccc3C(O)(CC(C(=O)O)n3cnc4ccccc4c3=O)C2N1O (centres undefined)
inactive: max response (CRL-7250) 0.472% | max response (HEK293) -0.978% | outcome (HaCat [1]) | max response (KB-3-1) 4.14% | max response (NIH3T3) 1.17% | outcome (HACAT [2]) inactive [at 17.4 µM] | Potency (C33A) | Potency (CAOV3) | outcome (CASKI) | Potency (Es-2) | Potency (HeLa) | Potency (Hek293T) | Potency (JEG-3) | Potency (OV90) | Potency (PA-1)

COCC1OC(n2cnc3c(=O)[nH]cnc32)C(O)C1O (centres undefined)
inactive: outcome (CRL-7250) | max response (HEK293) -3.16% | outcome (HaCat [1]) | max response (KB-3-1) 2.47% | max response (NIH3T3) -2.27% | outcome (HACAT [2]) | Potency (C33A) | Potency (CAOV3) | outcome (CASKI) | Potency (Es-2) | Potency (HeLa) | Potency (Hek293T) | Potency (JEG-3) | Potency (OV90) | Potency (PA-1)

CC(C)=CC[C@H]1O[C@]2(O)C([C@H]3CCC4[C@@]5(C)CC[C@H](O[C@@H]6O[C@H](CO)[C@H](O)[C@H](O[C@@H]7O[C@H](CO)[C@@H](O)[C@H](O)[C@H]7O)[C@H]6O[C@@H]6O[C@@H](C)[C@H](O)[C@@H](O)[C@H]6O)C(C)(C)C5CC[C@@]4(C)[C@]3(C)[C@H]2O)[C@@]1(C)O (some centres undefined)
inactive: max response (CRL-7250) 0.206% | max response (HEK293) 2.46% | outcome (HaCat [1]) | max response (KB-3-1) 9.9% | max response (NIH3T3) 0.989% | outcome (HACAT [2]) inactive [at 9.27 µM] | activity change, negative = cytotoxicity (C33A) 1.02% [at 11.6 µM] | activity change, negative = cytotoxicity (CAOV3) 7.68% [at 11.6 µM] | activity change, negative = cytotoxicity (CASKI) -0.575% [at 11.6 µM] | activity change, negative = cytotoxicity (Es-2) -1.48% [at 11.6 µM] | activity change, negative = cytotoxicity (HeLa) -4.09% [at 11.6 µM] | activity change, negative = cytotoxicity (Hek293T) 0.87% [at 11.6 µM] | activity change, negative = cytotoxicity (JEG-3) 13.4% [at 11.6 µM] | activity change, negative = cytotoxicity (OV90) -2.06% [at 11.6 µM] | activity change, negative = cytotoxicity (PA-1) 0.425% [at 11.6 µM]

COCC1OC(OC(C)(C)C2CCC3(C)C=C(C4CCC5C4(C)CC(O)C4OC(C(C)(C)O)CCC45C)CCC3O2)C(NC(C)=O)C(O)C1O (centres undefined)
inactive: outcome (CRL-7250) | max response (HEK293) 2.29% | outcome (HaCat [1]) | max response (KB-3-1) 7.28% | max response (NIH3T3) 1.37% | outcome (HACAT [2]) inactive [at 17.4 µM] | Potency (C33A) | Potency (CAOV3) | outcome (CASKI) | Potency (Es-2) | Potency (HeLa) | Potency (Hek293T) | Potency (JEG-3) | Potency (OV90) | Potency (PA-1)

CC(=O)O[C@H]1C[C@@]2(C)[C@@H](CC[C@H]3[C@@]4(C)C=CC(=O)[C@@H](C)[C@@H]4[C@H](OC(C)=O)C(=O)[C@@]32C)/C1=C(\CCC=C(C)C)C(=O)O
inactive: max response (CRL-7250) 4.49% | max response (HEK293) -0.998% | outcome (HaCat [1]) | max response (KB-3-1) 5.79% | max response (NIH3T3) -2.17% | outcome (HACAT [2]) inactive [at 17.4 µM] | Potency (C33A) | Potency (CAOV3) | outcome (CASKI) | Potency (Es-2) | Potency (HeLa) | Potency (Hek293T) | Potency (JEG-3) | Potency (OV90) | Potency (PA-1)

C[C@@H](CC[C@@H]1[C@@]2(C)CCCC(C)(C)C2CC[C@@]1(C)O)CC(=O)O (some centres undefined)
inactive: outcome (CRL-7250) | max response (HEK293) -2.2% | outcome (HaCat [1]) | outcome (KB-3-1) | max response (NIH3T3) 0.858% | outcome (HACAT [2]) | Potency (C33A) | Potency (CAOV3) | outcome (CASKI) | Potency (Es-2) | Potency (HeLa) | Potency (Hek293T) | Potency (JEG-3) | Potency (OV90) | Potency (PA-1)

O=C(OCC1OC(Oc2ccc(O)cc2COC(=O)C2(O)C(O)CCC(=O)C2OC(=O)C2C=CCC2)C(OC(=O)C2C=CCC2)C(O)C1O)C1C=CCC1 (centres undefined)
inactive: max response (CRL-7250) -0.0328% | max response (HEK293) -10.5% | outcome (HaCat [1]) | max response (KB-3-1) 6.15% | max response (NIH3T3) 3.99% | outcome (HACAT [2]) inactive [at 17.4 µM] | Potency (C33A) | Potency (CAOV3) | outcome (CASKI) | Potency (Es-2) | Potency (HeLa) | Potency (Hek293T) | Potency (JEG-3) | Potency (OV90) | Potency (PA-1)

O=C(O)c1ccncc1Nc1nn(CCN2CCC(F)(F)CC2)c2ccc(F)cc12
inactive: max response (CRL-7250) -22.9% | max response (HEK293) 0.878% | outcome (HaCat [1]) | max response (KB-3-1) 9.77% | max response (NIH3T3) 1.4% | outcome (HACAT [2]) | Potency (C33A) | Potency (CAOV3) | outcome (CASKI) | Potency (Es-2) | Potency (HeLa) | Potency (Hek293T) | Potency (JEG-3) | Potency (OV90) | Potency (PA-1)

CC(=O)O[C@@H]1C(O)C[C@@]2(C)C(CC[C@@H](C)C23Cc2c(O)cc4c(c2O3)CNC4=O)C1(C)C (some centres undefined)
inactive: max response (CRL-7250) 0.238% | max response (HEK293) 1.81% | outcome (HaCat [1]) | max response (KB-3-1) -3.56% | max response (NIH3T3) -7.87% | outcome (HACAT [2]) inactive [at 17.4 µM] | Potency (C33A) | Potency (CAOV3) | outcome (CASKI) | Potency (Es-2) | Potency (Hek293T) | Potency (JEG-3) | Potency (OV90) | Potency (PA-1)
